Measured values: PubChem BioAssay (EPA / NIEHS)
Records with an inconclusive call do not appear. Active and inactive are the calls of the source. The calls were made as follows, unless noted: active = hit-call score of the fitted dose curve at least 0.9, where 1 is the maximum; inactive = score below 0.9.

Columns and labels:
[1] = CCTE_Shafer_MEA_dev_LDH: CCTE's Lactate Dehydrogenase Assay for Cytotoxicity in the Neural Network Formation Assay, Shafer Lab (AID 2284068; active = hit-call score of the fitted dose curve at least 0.9, where 1 is the maximum;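 also: exposure for twelve days from plating with re-dosing on DIV 5 and 9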)
Summary of the method: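 Developing rat cortical networks on MEA plates are exposed to compound for 12 days from plating. LDH activity is measured spectrophotometrically, with DMSO as baseline.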

[2] = CCTE_Shafer_MEA_dev_mutual_information_norm: CCTE's Neural Network Formation Assay for Mutual Information Normalization, Shafer Lab (AID 2284091)
Summary of the method: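 Primary rat cortical neurons on PEI-coated 48-well MEA plates, 1.5 x 10^5 cells/well, exposed from day 0 through day 12 with re-dosing at DIV 5 and 9. Mutual information between electrodes recorded days 5, 7, 9, 12; trapezoidal AUC, loss-of-signal fit versus DMSO.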

[3] = CCTE_Shafer_MEA_dev_correlation_coefficient_mean: CCTE's Neural Network Formation Assay for Mean Correlation Coefficient, Shafer Lab (AID 2284093)
Summary of the method: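 Extracellular firing from rat cortical networks on 48-well MEAs, DMSO-referenced, negative fitting direction. Compound present from plating to DIV12; mean pairwise correlation per well integrated over DIV5–12 recordings by trapezoidal AUC.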

[4] = CCTE_Mundy_HCI_Cortical_Synap_Neur_Matur_NeuriteSpotCountPerNeuriteLength: CCTE's Synaptogenesis and Neurite Maturation Assay in rat cortical cells for Neurite Spot Count per Neurite Length, Mundy Lab (AID 2284210)
Summary of the method: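 Rat primary cortical cultures, AraC added at DIV 5 to suppress glia; chemical exposure from DIV 7 to DIV 12. Fixed cells stained for MAP2 and synaptophysin plus Hoechst; synaptophysin puncta per neurite length quantified by high-content imaging, relative to DMSO.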

[5] = CCTE_Mundy_HCI_Cortical_Synap_Neur_Matur_BPCount: CCTE's Synaptogenesis and Neurite Maturation Assay in rat cortical cells for Branch Point Count, Mundy Lab (AID 2284211)
Summary of the method: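 Branch point number is quantified by automated imaging of fluorescently labelled neurites and synapses in rat primary cortical neurons exposed from DIV 7 to DIV 12. Activity is analysed relative to DMSO negative control.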

[6] = CCTE_Mundy_HCI_Cortical_NOG_NeuriteCount: CCTE's Neurite Outgrowth Assay in rat cortical cells for Neurite Count, Mundy Lab (AID 2284212);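 also: cells fixed about two days after chemical exposure began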
Summary of the method: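 Neurite number per cell from high-content imaging of betaIII-tubulin immunostaining, with Hoechst nuclear counterstain.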

[7] = CCTE_Mundy_HCI_Cortical_NOG_NeuriteLength: CCTE's Neurite Outgrowth Assay in rat cortical cells for Neurite Length, Mundy Lab (AID 2284213)
Summary of the method: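 Neurite length was read by high-content imaging of βIII-tubulin-labelled neurites in rat primary cortical cultures. Activity was fitted relative to DMSO.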

[8] = CCTE_Mundy_HCI_Cortical_Synap_Neur_Matur_NeuriteLength: CCTE's Synaptogenesis and Neurite Maturation Assay in rat cortical cells for Neurite Length, Mundy Lab (AID 2284214)
Summary of the method: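 Rat primary cortical cells were plated, treated with AraC at DIV 5 to arrest glial growth, then chemical-dosed with media change at DIV 7 through DIV 12. Fixed cells stained for MAP2, synaptophysin and Hoechst; neurite length quantified by high-content imaging.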

[9] = CCTE_Mundy_HCI_Cortical_Synap_Neur_Matur_NeuriteSpotCountPerNeuron: CCTE's Synaptogenesis and Neurite Maturation Assay in rat cortical cells for Neurite Spot Count per Neuron Count, Mundy Lab (AID 2284215)
Summary of the method: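 Synapse density is scored as synaptophysin spots along neurites per neuron in fixed rat cortical neurons, measured at DIV 12 after chemical dosing at DIV 7. DMSO is the negative control and activity baseline.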

[10] = CCTE_Mundy_HCI_Cortical_Synap_Neur_Matur_SynapseCount: CCTE's Synaptogenesis and Neurite Maturation Assay in rat cortical cells for Synapse Count, Mundy Lab (AID 2284218)
Summary of the method: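 Rat primary cortical cells in 96-well plates received AraC at DIV 5 and were dosed with chemicals at DIV 7 with media change, through DIV 12 (288.33 h). Synapses per neuron counted by high-content imaging of MAP2/synaptophysin/Hoechst staining, versus DMSO baseline.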

[11] = CCTE_Mundy_HCI_Cortical_Synap_Neur_Matur_NeuriteCount: CCTE's Synaptogenesis and Neurite Maturation Assay in rat cortical cells for Neurite Count, Mundy Lab (AID 2284222);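 also: exposure from day 7 to day 12 in vitro with readout at day 12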
Summary of the method: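 In this multiplexed morphology readout, rat primary cortical neurons are fixed at DIV 12 following dosing at DIV 7 and stained for MAP2, synaptophysin and nuclei. High-content image analysis yields neurite count.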

[12] = CCTE_Mundy_HCI_Cortical_Synap_Neur_Matur_CellBodySpotCount: CCTE's Synaptogenesis and Neurite Maturation Assay in rat cortical cells for Cell Body Spot Count, Mundy Lab (AID 2284223)
Summary of the method: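 Synapse number at neuronal cell bodies was quantified as synaptophysin puncta per neuron in rat cortical cultures exposed from DIV 7 to DIV 12. Values were normalised to DMSO.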

[13] = CCTE_Mundy_HCI_Cortical_NOG_BPCount: CCTE's Neurite Outgrowth Assay in rat cortical cells for Branch Point Count, Mundy Lab (AID 2284237)
Summary of the method: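 Measured 50.33 h after dosing, this morphology endpoint uses rat primary cortical cultures labelled for betaIII-tubulin. Branch points are quantified by high-content imaging, with DMSO as negative control and baseline.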

[14] = CCTE_Mundy_HCI_hNP1_Casp3_7: CCTE's Caspase-Glo 3/7 Assay in human neuroprogenitor cells for Apoptosis, Mundy Lab (AID 2284240)
Summary of the method: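 Luminescent caspase-3/7 readout, 26.5 h post-dose, in human neural progenitor cells from WA09 embryonic stem cells. Cells grew 40–44 h at 37 °C, 5% CO2 before chemical addition. Activity analysed as signal increase over DMSO baseline.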

[15] = CCTE_Mundy_HCI_iCellGluta_NOG_NeuronCount: CCTE's Neurite Outgrowth Assay in iCellGluta cells for Neuron Count, Mundy Lab (AID 2284340; active = hit-call score of the fitted dose curve at least 0.9, where 1 is the maximum;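 also: cells fixed about 48 h after compound addition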)
Summary of the method: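 Neuron count read by automated high-content imaging of Hoechst 33342 and betaIII-tubulin/Alexa Fluor-488 labelling in human iPSC glutamatergic neurons. Activity fitted relative to DMSO.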

[16] = CCTE_Mundy_HCI_iCellGluta_NOG_NeuriteCount: CCTE's Neurite Outgrowth Assay in iCellGluta cells for Neurite Count, Mundy Lab (AID 2284342; active = hit-call score of the fitted dose curve at least 0.9, where 1 is the maximum;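 also: chemical exposure about 48 hours starting 2 hours after plating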)
[17] = biological target: Retinoic acid receptor alpha (Homo sapiens) (UniProt P10276); test: NVS_NR_hRARa_Agonist: NovaScreen (NVS) Nuclear Receptor Binding Assay for human Retinoic Acid Alpha Receptor Agonism (RAR) (AID 2283361; active = hit-call score of the fitted dose curve at least 0.9, where 1 is the maximum)
Summary of the method: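 Cell-free TR-FRET binding readout with extracted receptor protein, read 2 hours after dosing; gain-of-signal fitted relative to DMSO. Screened in duplicate at 25 uM, actives then run in concentration-response.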

[18] = CEETOX_H295R_OHPREG: CeeTox H295R High-throughput Steroidogenesis Assay for OH-Pregnenolone (OHPREG) (AID 2283434); conditions: actives raise or lower the signal
Summary of the method: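 H295R cells pre-stimulated 48 h with 10 uM forskolin, then exposed 48 h to chemical in 0.1% DMSO. 17alpha-hydroxypregnenolone in medium quantified by MTBE extraction and HPLC-MS/MS; bidirectional fit versus DMSO, viability checked by MTT.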

[19] = CEETOX_H295R_OHPROG: CeeTox H295R High-throughput Steroidogenesis Assay for OH-Progesterone (OHPROG) (AID 2283435); conditions: actives raise or lower the signal
Summary of the method: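 H295R human adrenal cells were prestimulated 48 h with 10 uM forskolin, then exposed 48 h to test chemical (0.1% DMSO final). 17alpha-hydroxyprogesterone in medium was measured by HPLC-MS/MS after MTBE extraction; bidirectional fitting vs DMSO.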

[20] = CEETOX_H295R_PROG: CeeTox H295R High-throughput Steroidogenesis Assay for Progesterone (PROG) (AID 2283442); conditions: actives raise or lower the signal
Summary of the method: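 Adrenal H295R line, forskolin-stimulated (10 uM, 48 h) before dosing. 48 h exposure, 0.1% DMSO vehicle. Secreted progesterone by reverse-phase HPLC with ESI+ MS/MS quantification; DMSO-normalised bidirectional curve fit.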

Measured: AC50

Retinoic acid receptor alpha (Homo sapiens), sequence (P10276 whole entry, looked up): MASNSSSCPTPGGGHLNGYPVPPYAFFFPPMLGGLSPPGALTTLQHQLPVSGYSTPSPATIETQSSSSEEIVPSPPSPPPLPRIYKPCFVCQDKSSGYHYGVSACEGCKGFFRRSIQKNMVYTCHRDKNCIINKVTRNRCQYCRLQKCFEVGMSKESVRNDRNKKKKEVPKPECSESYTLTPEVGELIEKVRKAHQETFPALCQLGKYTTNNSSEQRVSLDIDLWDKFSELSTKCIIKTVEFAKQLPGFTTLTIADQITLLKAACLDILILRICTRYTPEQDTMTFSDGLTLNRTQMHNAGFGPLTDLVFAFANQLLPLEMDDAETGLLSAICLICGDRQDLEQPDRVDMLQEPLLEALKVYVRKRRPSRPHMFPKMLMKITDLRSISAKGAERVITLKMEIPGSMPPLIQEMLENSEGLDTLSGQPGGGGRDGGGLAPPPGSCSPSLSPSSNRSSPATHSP

CC1(C)S[C@@H]2[C@H](NC(=O)[C@H](N)c3ccccc3)C(=O)N2[C@H]1C(=O)O
inactive: [1] | [2] | [3] | [4] | [5] | [6] | [7] | [8] | [9] | [10] | [11] | [12] | [13] | [14] | [15] | [16]

Cc1cc2nc3c(=O)[nH]c(=O)nc-3n(C[C@H](O)[C@H](O)[C@H](O)CO)c2cc1C
active: [17] 6.52 µM

CCCCOC(=O)COc1ccc(Cl)cc1Cl
inactive: [18] | [20]
active: [19] 74.6 µM

Cc1cc(O)cc(C)c1Cl
inactive: [17] | [18] | [20]
active: [19] 13.8 µM

CN(C)CCC(c1ccc(Cl)cc1)c1ccccn1 (stereo not given)
inactive: [1] | [2] | [3] | [4] | [5] | [6] | [7] | [8] | [9] | [10] | [11] | [12] | [13] | [14] | [15] | [16]
